The text below walks through data of PubChem BioAssay (NCATS).

Results filed as inconclusive are left out. Calls of active or inactive are those of the source. Calls come from the whole dose curve; as a rule, active = well fitted cell-killing curve with a large enough effect; inconclusive = small, poorly fitted or top-dose-only effect, or effect the other way; inactive = no such curve, though single readings can be large or run the other way.
Potency is the fitted concentration of half-maximal effect.

One assay is described as follows: Quantitative High-Throughput drug screen in 47 multiple myeloma cell lines against the NCATS MIPE library collection: XG6_PLB cell viability assay (AID 1919865).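 For viability (% of control): 100% = DMSO-only wells and 0% = media-only wells.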 Note: nearly all actives have a fitted effect of over 40% in size. Particulars: XG6 myeloma viability, CellTiter-Glo ATP luminescence, 48 h; series mostly up to 45.8 µM; viability (% of control): at the top concentration. Summed up: (§1)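 ATP-based luminescence (CellTiter-Glo, 5 min RT incubation) quantified surviving cells following two days' treatment with MIPE 4.0 agents at 37 °C, 5% CO2.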
Take `Cc1nnc(C(C)C)n1C1C[C@H]2CC[C@@H](C1)N2CC[C@H](NC(=O)C1CCC(F)(F)CC1)c1ccccc1` (stereo not given in full): the Potency was 4.69 µM (active).

On to `CCOC(=O)C1=C(N)Oc2ccc(Br)cc2C1C(C#N)C(=O)OCC` (stereo not given), for which the Potency is 18.7 µM (active). Take `O=C(O)[C@H]1O[C@H](Oc2cc3oc(-c4ccccc4)cc(=O)c3c(O)c2O)[C@H](O)[C@@H](O)[C@H]1O`: the “viability (% of control)” value was 120% (inactive). As to `CC(C)=CC[C@@H](O)C1=CC(=O)c2c(O)ccc(O)c2C1=O`, the Potency is 0.469 µM (active). As to `Cc1ccccc1C(C(=O)NC1CCCCC1)N(C(=O)Cn1ccnc1C)c1cccc(F)c1` (stereo not given), the “viability (% of control)” value was 97.6% (inactive). With `CC(C)C(C)C=CC(C)C1CCC2C3=CC=C4CC(O)CCC4(C)C3CCC21C` (stereo not given), the “viability (% of control)” value is 113% (inactive). The same measure, in the same setting: then `CN1[C@@H]2CCC[C@@H]1CC(NC(=O)c1nn(C)c3ccccc13)C2` (stereo not given in full), with 112% (inactive). As for `Cc1ccc(C(=O)Nc2cccc(C(F)(F)F)c2)cc1Nc1nc(-c2cccnc2)nc2c1cnn2C`, the Potency was 4.69 µM (active). `CC=CC(=O)N(CC)c1ccccc1C`: the Potency was 23.5 µM (active). Regarding `O=c1cc(-c2cccc3c2Sc2ccccc2S3)oc(N2CCOCC2)c1`, the Potency was 18.7 µM (active). Consider `Cc1c(O)cccc1C(=O)N[C@@H](CSc1ccccc1)[C@H](O)CN1C[C@H]2CCCC[C@@H]2C[C@@H]1C(=O)NC(C)(C)C`, for which the Potency is 29.6 µM (active).

`Clc1ccc(C(c2ccc(Cl)cc2)n2cc[n+](CC(OCc3ccc(Cl)cc3Cl)c3ccc(Cl)cc3Cl)c2)cc1` (stereo not given): the Potency is 6.62 µM (active). In the case of `CC(=O)Nc1ccc([C@H](C)C(=O)Nc2ncc(C(C)C)s2)cc1`, the Potency is 0.0935 µM (active). Consider `CS(=O)(=O)N(Cc1ccco1)CC(O)Cn1c2ccccc2c2ccccc21` (stereo not given), for which the “viability (% of control)” value was 89.5% (inactive).

In the case of `CC1(C)CCC[C@@]2(C)[C@@H]1CC[C@@]1(C)OC(=O)C[C@H]21`, the “viability (% of control)” value is 114% (inactive). For `Oc1ccc(C2=Cc3ccc(O)cc3OC2)cc1`, the Potency was 1.32 µM (active).

Turning to `NC1=N[C@@]2(c3cc(NC(=O)c4ccc(F)cn4)ccc3F)COC[C@@H]2CS1`, the Potency was 3.72 µM (active).

Another assay can be described thus: Quantitative High-Throughput drug screen in 47 multiple myeloma cell lines against the NCATS MIPE library collection: XG1_PLB cell viability assay (AID 1919866). Note: nearly all actives have a fitted effect of over 35% in size. Particulars: CellTiter-Glo ATP, 48 h; series mostly up to 45.8 µM; viability: at the top concentration. Summed up: as §1
`COc1ccc2cc(-c3nc(-c4ccc(S(C)=O)cc4)[nH]c3-c3ccncc3)ccc2c1` (stereo not given): the Potency was 23.5 µM (active). `CC(C)C(=O)Nc1ncc(-c2cc(C(F)F)nn2-c2c(Cl)cccc2Cl)s1`: the Potency is 10.5 µM (active). Consider `CCOC(=O)C1=C(N)Oc2ccc(Br)cc2C1C(C#N)C(=O)OCC` (stereo not given), for which the Potency was 16.6 µM (active).

For the compound `CC(C)=CC[C@@H](O)C1=CC(=O)c2c(O)ccc(O)c2C1=O`, the Potency is 0.418 µM (active). `Cc1ccccc1C(C(=O)NC1CCCCC1)N(C(=O)Cn1ccnc1C)c1cccc(F)c1` (stereo not given): the “viability” value is 91.1% (inactive).

In the case of `CO[C@H]1C=CC=C(C)C(=O)NC2=CC(=O)C(NCCN(C)C)=C(C[C@@H](C)C[C@H](OC)[C@@H](O)[C@@H](C)C=C(C)[C@@H]1OC(N)=O)C2=O`, the Potency was 0.0372 µM (active).

For the compound `CN1[C@@H]2CCC[C@@H]1CC(NC(=O)c1nn(C)c3ccccc13)C2` (stereo not given in full), the “viability” value is 108% (inactive).

As to `Cc1ccc(C(=O)Nc2cccc(C(F)(F)F)c2)cc1Nc1nc(-c2cccnc2)nc2c1cnn2C`, the Potency is 10.5 µM (active). With `CO[C@H]1C=CO[C@@]2(C)Oc3c(C)c(O)c4c(O)c(c5c(c4c3C2=O)NC2(CCN(CC(C)C)CC2)N=5)=NC(=O)C(C)=CC=C[C@H](C)[C@H](O)[C@@H](C)[C@@H](O)[C@@H](C)[C@H](OC(C)=O)[C@H]1C`, the Potency was 20.9 µM (active). `CC=CC(=O)N(CC)c1ccccc1C`: the Potency is 26.4 µM (active). Same read-out and setting: then `COc1cc2ncnc(Nc3ccc(F)c(Cl)c3)c2cc1OCCCN1CCOCC1`, with 3.03 µM (active); and `O=c1cc(-c2cccc3c2Sc2ccccc2S3)oc(N2CCOCC2)c1`, with 18.7 µM (active). For the compound `Cc1c(O)cccc1C(=O)N[C@@H](CSc1ccccc1)[C@H](O)CN1C[C@H]2CCCC[C@@H]2C[C@@H]1C(=O)NC(C)(C)C`, the Potency is 23.5 µM (active).

As to `O=C(CCCCCCC(=O)Nc1ccccc1)NO`, the Potency is 2.96 µM (active). On the same count and under the same terms, then `Clc1ccc(C(c2ccc(Cl)cc2)n2cc[n+](CC(OCc3ccc(Cl)cc3Cl)c3ccc(Cl)cc3Cl)c2)cc1` (stereo not given), with 8.33 µM (active); and `O=C1C(Cl)=C(NCCN2CCOCC2)C(=O)c2ncccc21`, with 6.62 µM (active). Take `CCC(=O)NC[C@H](Cc1ccc(OCCc2nc(-c3ccccc3)oc2C)cc1)NC(C)=CC(=O)c1ccc(C(F)(F)F)cc1`: the Potency is 5.26 µM (active). For `CC(=O)Nc1ccc([C@H](C)C(=O)Nc2ncc(C(C)C)s2)cc1`, the Potency was 0.418 µM (active). As to `Oc1ccc(C2CCN(c3ccnc4ccccc34)CC2)cc1O`, the Potency is 0.833 µM (active). Take `CS(=O)(=O)N(Cc1ccco1)CC(O)Cn1c2ccccc2c2ccccc21` (stereo not given): the Potency was 20.9 µM (active). `CC1(C)CCC[C@@]2(C)[C@@H]1CC[C@@]1(C)OC(=O)C[C@H]21`: the “viability” value is 117% (inactive). Turning to `c1cc(-c2sc(-c3ccncc3)c(-c3ccncc3)c2-c2ccncc2)ccn1`, the Potency was 11.8 µM (active). Consider `CCOc1ccc(Nc2nc(-c3c(C)nc4ccccn34)cs2)cc1`, for which the “viability” value was 37.3% (inactive).
